In PubChem BioAssay AID1159580 (chemical genetic matrix, 2015):
In all, about 5,500 compounds went through this assay and about 2,000 (36%) were called active. Not shown: some 18% with an inconclusive outcome. Rule as the data show it: active = normalized growth mostly below about 0.91 (no sharp cut-off); inconclusive = no clear call, values can overlap the other calls; inactive = mostly above about 0.92. This is one part of the list.

Assay: chemical genetic growth profiling, strain panel (AID 1159580);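 also: tested at 20 µM; growth read once vehicle control cultures reached saturation at 30 °C; 1 = growth at the plate median or of vehicle wells; lower values mean less growth of the strain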
Details: S. cerevisiae deletion strains, growth OD

Measured: normalized growth

CC1(C)O[C@@H]2[C@@H](CO[C@@]3(COS(N)(=O)=O)OC(C)(C)O[C@@H]23)O1
inactive: locus YAL021C, strain ccr4, active compounds read low 1.03 | locus YAL026C, strain drs2, active compounds read low 1.03 | locus YAL030W, strain snc1, active compounds read low 1.01 | locus YBL061C, strain skt5, active compounds read low 1.01 | locus YBR009C, strain hhf1, active compounds read low 0.983 | locus YBR023C, strain chs3, active compounds read low 1.02 | locus YBR171W, strain sec66, active compounds read low 1.01 | locus YBR231C, strain swc5, active compounds read low 0.981 | locus YBR279W, strain paf1, active compounds read low 1.02 | locus YCL011C, strain gbp2, active compounds read low 1.01 | locus YCL016C, strain dcc1, active compounds read low 1.04 | locus YCL069W, strain vba3, active compounds read low 1.01 | locus YCR088W, strain abp1, active compounds read low 1.01 | locus YDL005C, strain med2, active compounds read low 1.02 | locus YDL040C, strain nat1, active compounds read low 0.997 | locus YDR001C, strain nth1, active compounds read low 1 | locus YDR069C, strain doa4, active compounds read low 0.994 | locus YDR137W, strain rgp1, active compounds read low 1.08 | locus YDR159W, strain sac3, active compounds read low 0.94 | locus YDR195W, strain ref2 0.987 | locus YDR297W, strain sur2, active compounds read low 0.992 | locus YDR334W, strain swr1, active compounds read low 1.02 | locus YDR335W, strain msn5, active compounds read low 1.02 | locus YDR392W, strain spt3, active compounds read low 1.01 | locus YEL003W, strain gim4, active compounds read low 0.99 | locus YEL037C, strain rad23, active compounds read low 1 | locus YEL061C, strain CIN8 (second series), active compounds read low 1 | locus YER015W, strain faa2, active compounds read low 1.01 | locus YER016W, strain bim1, active compounds read low 1.04 | locus YER111C, strain swi4, active compounds read low 1.02 | locus YER155C, strain BEM2 (second series), active compounds read low 1.02 | locus YFR010W, strain ubp6, active compounds read low 0.983 | locus YGL167C, strain pmr1, active compounds read low 1.01 | locus YGL173C, strain kem1, active compounds read low 0.998 | locus YGL227W, strain vid30, active compounds read low 1.01 | locus YGL240W, strain doc1, active compounds read low 0.991 | locus YGL253W, strain hxk2, active compounds read low 1 | locus YHR013C, strain ard1, active compounds read low 1.07 | locus YHR027C, strain rpn1, active compounds read low 1.01 | locus YHR030C, strain SLT2, active compounds read low 0.98 | locus YHR079C, strain IRE1, active compounds read low 0.965 | locus YHR142W, strain chs7, active compounds read low 1.02 | locus YJL092W, strain hpr5, active compounds read low 1.01 | locus YJL095W, strain BCK1 (second series), active compounds read low 1.01 | locus YJL095W, strain BCK1, active compounds read low 0.974 | locus YJL115W, strain asf1, active compounds read low 1.01 | locus YJL129C, strain trk1, active compounds read low 1.01 | locus YJL154C, strain vps35, active compounds read low 1 | locus YJL164C, strain tpk1, active compounds read low 0.988 | locus YJL166W, strain qcr8, active compounds read low 0.985 | locus YJL187C, strain SWE1, active compounds read low 0.992 | locus YJR066W, strain TOR1, active compounds read low 0.942 | locus YKL160W, strain elf1, active compounds read low 1.05 | locus YKR026C, strain gcn3, active compounds read low 1 | locus YKR091W, strain srl3, active compounds read low 0.999 | locus YLL001W, strain dnm1, active compounds read low 0.987 | locus YLL026W, active compounds read low 1 | locus YLL041C, strain sdh2, active compounds read low 0.991 | locus YLR027C, strain aat2, active compounds read low 1.01 | locus YLR113W, strain HOG1, active compounds read low 0.964 | locus YLR221C, strain rsa3, active compounds read low 0.992 | locus YLR258W, strain gsy2, active compounds read low 1.02 | locus YLR262C, strain YPT6 (second series), active compounds read low 1.01 | locus YLR320W, strain mms22, active compounds read low 0.956 | locus YLR342W, strain FKS1, active compounds read low 1.03 | locus YLR357W, strain rsc2, active compounds read low 1 | locus YLR370C, strain arc18, active compounds read low 1.01 | locus YLR384C, strain iki3, active compounds read low 1.03 | locus YML120C, strain ndi1, active compounds read low 0.999 | locus YMR058W, strain fet3, active compounds read low 1.01 | locus YMR125W, strain sto1, active compounds read low 1 | locus YMR129W, active compounds read low 1 | locus YMR205C, strain PFK2, active compounds read low 0.981 | locus YMR231W, strain pep5, active compounds read low 1 | locus YNL071W, strain lat1, active compounds read low 1.01 | locus YNL183C, strain NPR1, active compounds read low 0.902 | locus YNL209W, strain ssb2, active compounds read low 1.01 | locus YNL248C, strain rpa49, active compounds read low 1.03 | locus YNL322C, strain KRE1 (second series), active compounds read low 1.01 | locus YNR049C, strain mso1, active compounds read low 0.99 | locus YOR001W, strain rrp6, active compounds read low 0.965 | locus YOR070C, strain gyp1, active compounds read low 1.01 | locus YOR080W, strain dia2, active compounds read low 1.02 | locus YOR083W, strain WHI5, active compounds read low 0.996 | locus YOR106W, strain vam3, active compounds read low 1.04 | locus YOR231W, strain MKK1, active compounds read low 0.977 | locus YOR265W, strain rbl2, active compounds read low 1 | locus YOR270C, strain vph1, active compounds read low 1.06 | locus YOR290C, strain snf2, active compounds read low 1.06 | locus YPL051W, strain arl3, active compounds read low 1.07 | locus YPL078C, strain atp4, active compounds read low 1.04 | locus YPL106C, strain sse1, active compounds read low 1.07 | locus YPL240C, strain hsp82, active compounds read low 1.01 | locus YPL256C, strain CLN2, active compounds read low 0.95
